Only some compounds are listed: those with a hit (about 0.54% of all), similar ones and a draw of the others.
C1s block: blocks human complement C1s protease activity. mean inhibition % of two 10-compound mixtures (stronger effect = higher value), % at 5 µM (by protocol). P09871. purified C1s, fluorogenic AMC substrate, pooled mixtures. 62,000 tested, 0.16% active. AID 538;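 active means inhibition above 20% in each of the two 10-compound mixture wells holding the compound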;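 further: 0% = enzyme wells lacking compound mixture and 100% = no-enzyme blank wells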
CatB inh: human cathepsin B inhibition. purified cathepsin B, fluorogenic substrate, fluorescence. AID 453. 63,000 tested, 0.1% active. inhibition, %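 (tested at 10 µM)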; in the data active means inhibition above about 21%;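 further: 0% = enzyme with no compound and 100% = no enzyme blank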
CatL inh: inhibitors of human cathepsin L. purified cathepsin L, fluorogenic substrate, fluorescence. 58,000 tested, 0.17% active. inhibition, %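 (tested at 10 µM)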. P07711. AID 460; in the data active means inhibition above about 45%;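 further: 0% = enzyme with no compound and 100% = no enzyme blank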
Target sequence (P07711 114-288 limits assumed): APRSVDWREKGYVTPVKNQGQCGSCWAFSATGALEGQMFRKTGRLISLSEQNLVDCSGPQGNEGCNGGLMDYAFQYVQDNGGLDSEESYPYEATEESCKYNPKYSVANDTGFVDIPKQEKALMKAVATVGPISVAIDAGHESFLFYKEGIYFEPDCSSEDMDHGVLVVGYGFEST
Target sequence (P07711 292-333 limits assumed): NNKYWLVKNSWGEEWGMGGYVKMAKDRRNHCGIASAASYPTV
CatB mix inh: inhibitors of human cathepsin B in compound mixtures; AID 488; Purified cathepsin B, AMC dipeptide fluorescence; inhibition, %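 (ten-compound pools at 5 µM per compound and 50 µM total)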; 62,000 tested, 0.06% active; P07858; in the data active means inhibition above about 22%, passing the limit was not always enough;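 further: 0% = enzyme without compound and 100% = no enzyme blank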
CatS inh: blocks human cathepsin S protease activity; AID 501; 62,000 tested, 0.06% active; recombinant cathepsin S, AMC dipeptide fluorescence, pooled mixtures; P25774; inhibition, %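 (tested at 5 µM per compound within 10-compound mixtures)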; in the data active means inhibition above about 32%, passing the limit was not always enough;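 further: 0% = enzyme without compound and 100% = blank without enzyme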
CatG inh: inhibitors of human cathepsin G; P08311; purified enzyme, AMC-tetrapeptide fluorescence, pooled mixtures; inhibition, % at 5 µM (by protocol); 62,000 tested, 0.2% active;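 active means inhibition above 20% in each of the two mixture wells holding the compound; inactive means inhibition of 20% or less in either well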;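 further: 0% = enzyme control without mixture and 100% = blank lacking enzyme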
Active calls of the source: *; . = no result shown.

SMILES	C1s block	CatB inh	CatL inh	CatB mix inh	CatS inh	CatG inh
Cc1cccc(NC(=O)CSc2nnc([C@@H](N)Cc3c[nH]c4ccccc34)o2)c1C	-6	1	101*	1	10	-1
Cc1nonc1-c1nc(-c2nonc2N)n[nH]1	-1	12	23	22*	20	0
CCn1nc(-c2ccccc2)nc2c(=O)n(C)c(=O)nc1-2	1	76*	85*	47	.	2
CC1(C)C(c2ccccc2)=NC(c2cccnc2)N1O (stereo unspecified)	62*	3	28	7	18	8
OCC1(CO)COC(c2cccnc2)N1 (stereo unspecified)	19	0	-2	9	-1	11
CC(Cc1ccccc1)[n+]1cc(/N=C(\[O-])N(C)C)on1 (stereo unspecified)	-12	6	4	6	15	-1
Cc1ccc(C2C(S(C)(=O)=O)=C(O)C(=O)N2c2ccccc2)cc1 (stereo unspecified) (tested in a mixture with another compound)	-36	1	3	-2	-5	5
CCSc1nnc([C@@H](N)Cc2c[nH]c3ccccc23)o1	-4	-2	-5	-4	3	0
